Hits are enriched below; roughly 4.3% of the tested compounds scored in any of these assays.
NadD block: NadD (S. aureus) enzyme inhibition. purified NadD enzyme, colorimetric absorbance read-out. inhibition, % at 20 µM. 360,000 compounds, 0.78% hits. AID 602399; in the data active = inhibition above about 26%
FAS TE block: blocks the thioesterase domain of human fatty acid synthase | P49327 | recombinant FAS-TE, OMFH fluorogenic substrate, fluorescence endpoint | inhibition, % at 15 µM | 360,000 compounds, 0.67% hits | AID 602261;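 active = compounds whose normalised, plate-corrected inhibition of enzyme fluorescence in the single-dose primary screen is 50% or more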
Target sequence (P49327 whole entry, looked up, the tested form may be a part): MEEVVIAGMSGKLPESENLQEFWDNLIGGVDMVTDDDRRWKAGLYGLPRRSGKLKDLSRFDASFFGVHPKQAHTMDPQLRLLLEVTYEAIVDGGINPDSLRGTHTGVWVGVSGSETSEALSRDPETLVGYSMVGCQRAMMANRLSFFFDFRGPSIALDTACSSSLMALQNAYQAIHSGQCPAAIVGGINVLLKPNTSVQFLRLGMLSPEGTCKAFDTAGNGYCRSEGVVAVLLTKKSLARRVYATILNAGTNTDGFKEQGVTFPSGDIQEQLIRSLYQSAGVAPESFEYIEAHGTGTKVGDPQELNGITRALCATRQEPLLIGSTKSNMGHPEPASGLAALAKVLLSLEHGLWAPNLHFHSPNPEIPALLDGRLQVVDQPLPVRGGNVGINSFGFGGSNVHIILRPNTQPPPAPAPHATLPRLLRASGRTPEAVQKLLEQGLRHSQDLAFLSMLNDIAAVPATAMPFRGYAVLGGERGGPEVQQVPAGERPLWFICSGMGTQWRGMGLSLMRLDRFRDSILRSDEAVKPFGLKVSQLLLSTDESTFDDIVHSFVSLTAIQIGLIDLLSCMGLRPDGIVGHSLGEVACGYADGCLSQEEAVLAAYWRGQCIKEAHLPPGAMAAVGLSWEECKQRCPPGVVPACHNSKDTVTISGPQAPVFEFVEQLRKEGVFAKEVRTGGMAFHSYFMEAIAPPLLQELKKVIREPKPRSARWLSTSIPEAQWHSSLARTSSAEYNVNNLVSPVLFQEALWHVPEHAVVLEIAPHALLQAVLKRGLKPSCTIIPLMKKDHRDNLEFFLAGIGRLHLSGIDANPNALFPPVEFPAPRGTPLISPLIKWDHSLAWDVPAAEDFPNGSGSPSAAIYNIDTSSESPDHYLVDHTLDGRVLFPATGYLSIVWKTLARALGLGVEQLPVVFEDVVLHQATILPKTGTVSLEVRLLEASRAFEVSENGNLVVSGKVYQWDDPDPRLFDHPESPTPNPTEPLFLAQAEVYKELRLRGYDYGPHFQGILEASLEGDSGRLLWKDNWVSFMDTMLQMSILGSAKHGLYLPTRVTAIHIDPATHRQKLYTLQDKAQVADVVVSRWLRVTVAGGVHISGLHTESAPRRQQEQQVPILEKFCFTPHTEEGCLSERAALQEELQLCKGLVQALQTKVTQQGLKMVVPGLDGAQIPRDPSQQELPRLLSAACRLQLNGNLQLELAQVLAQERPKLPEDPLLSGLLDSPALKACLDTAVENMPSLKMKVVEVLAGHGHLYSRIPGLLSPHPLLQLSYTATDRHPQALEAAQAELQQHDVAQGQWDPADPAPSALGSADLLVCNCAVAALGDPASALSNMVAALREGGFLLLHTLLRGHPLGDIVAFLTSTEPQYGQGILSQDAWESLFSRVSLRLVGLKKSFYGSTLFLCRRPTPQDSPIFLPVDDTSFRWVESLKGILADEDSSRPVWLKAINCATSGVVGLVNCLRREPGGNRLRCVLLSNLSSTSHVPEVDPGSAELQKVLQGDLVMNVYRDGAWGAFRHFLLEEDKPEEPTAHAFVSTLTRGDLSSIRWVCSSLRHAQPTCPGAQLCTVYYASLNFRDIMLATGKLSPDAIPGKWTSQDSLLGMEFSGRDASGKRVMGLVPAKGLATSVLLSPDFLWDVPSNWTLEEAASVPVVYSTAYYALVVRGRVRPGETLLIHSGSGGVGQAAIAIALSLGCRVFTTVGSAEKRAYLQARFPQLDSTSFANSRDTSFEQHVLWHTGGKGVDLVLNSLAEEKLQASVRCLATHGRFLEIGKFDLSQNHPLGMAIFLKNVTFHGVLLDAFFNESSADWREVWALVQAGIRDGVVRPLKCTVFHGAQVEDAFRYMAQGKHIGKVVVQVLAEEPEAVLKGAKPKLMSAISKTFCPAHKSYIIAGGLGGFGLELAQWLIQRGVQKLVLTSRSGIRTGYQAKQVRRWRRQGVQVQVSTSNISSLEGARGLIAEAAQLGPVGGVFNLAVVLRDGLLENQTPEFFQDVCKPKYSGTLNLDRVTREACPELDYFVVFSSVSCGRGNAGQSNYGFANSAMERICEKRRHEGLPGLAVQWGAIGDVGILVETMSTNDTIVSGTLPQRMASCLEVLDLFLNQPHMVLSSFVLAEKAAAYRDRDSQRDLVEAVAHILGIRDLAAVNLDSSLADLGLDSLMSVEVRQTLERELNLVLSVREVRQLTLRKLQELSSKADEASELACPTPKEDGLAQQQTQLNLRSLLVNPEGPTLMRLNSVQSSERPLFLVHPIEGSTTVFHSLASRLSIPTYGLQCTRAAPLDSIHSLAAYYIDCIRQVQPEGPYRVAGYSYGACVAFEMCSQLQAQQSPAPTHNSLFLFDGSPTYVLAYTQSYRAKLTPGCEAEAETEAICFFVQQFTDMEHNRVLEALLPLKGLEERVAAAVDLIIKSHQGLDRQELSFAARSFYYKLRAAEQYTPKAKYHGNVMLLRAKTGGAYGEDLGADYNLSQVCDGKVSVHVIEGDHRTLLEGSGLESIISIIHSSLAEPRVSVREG
rCAG RNA binder: molecules binding r(CAG) RNA repeats | r(CAG) RNA repeat, TO-PRO-1 dye displacement fluorescence | inhibition, % at 3 µM | 370,000 compounds, 1.3% hits | AID 651821;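 active = inhibition above the plate cutoff, the mean of all test compounds on that plate plus 3 SD, cut at about 35% in these data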;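 also: higher means more dye released from RNA so lower well fluorescence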
NR3A LBD binder: modulators (binders) of human NR3A ligand-binding domain; NR3A LBD differential scanning fluorimetry, Tm shift; 0% = protein alone, 100% = glycine-bound protein; Tm shift relative to glycine control, % at 25 µM; 340,000 compounds, 2.5% hits; AID 1259313;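 active = melting temperature shift of at least 10% of the positive control shift, at one fixed dose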
FAS-TE inh conf: FAS thioesterase (human) inhibition, confirmation. shares compounds with FAS TE block. inhibition, % at 15 µM. recombinant FAS-TE, OMFH fluorogenic substrate, fluorescence. 2,300 compounds, 45% hits;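 active = compounds inhibiting the enzyme by at least 50% at 15 µM in any one of the replicates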
Large screens that a line does not name were inactive (follow-up assays come after a bar, where shown).

COc1ccc(S[C@]2(C(=O)N(C)C)CC(=O)N(C(=O)C3CC3)[C@@H]2c2ccc(OC)cc2)cc1	none (no result: NadD block, FAS TE block, NR3A LBD binder)
COc1ccc(CN2C/C(=C/c3ccccc3)N3C(=O)C[C@@H](c4ccc5ccccc5c4)N=C23)c(OC)c1	none (no result: NadD block, FAS TE block, NR3A LBD binder)
C[C@H](CO)N1C[C@H](C)[C@@H](CN(C)S(=O)(=O)c2ccccc2)Oc2c(NC(=O)Nc3ccc(C(F)(F)F)cc3)cccc2C1=O	none
COc1ccc(/C=N/Nc2ncnc3sc(C)c(C)c23)cc1	none
Cc1n[nH]c(C)c1S(=O)(=O)NCCc1ccccc1F	none (no result: NadD block, FAS TE block, NR3A LBD binder)
COc1ccc(NS(=O)(=O)c2cc(NC(=O)c3cnc(C)cn3)ccc2N2CCCCC2)cc1	FAS TE block 55 | FAS-TE inh conf inactive
Cc1ccc(C(=O)COC(=O)CCS(=O)(=O)c2ccccc2)cc1[N+](=O)[O-]	none
CCCCOCCCNC(=O)C[C@@H]1C(=O)N(Cc2ccc(OC)cc2)C2=CCN(C(=O)OC(C)(C)C)C[C@]21C(=O)OCC	none (no result: NadD block, FAS TE block, NR3A LBD binder)
COc1ccc(NC(=O)/C(C#N)=C/c2cc(C)n(-c3ccc(N4CCOCC4)c([N+](=O)[O-])c3)c2C)cc1	FAS TE block 79 | FAS-TE inh conf inactive
CCOC(=O)[C@H]1[C@H]2COc3ccc(Cl)cc3[C@@H]2N2C(=O)c3ccc(Cl)cc3NC(=O)[C@@]12C	FAS TE block 58.9 | FAS-TE inh conf inactive
COc1ccc([N+](=O)[O-])cc1NC(=O)N(C)Cc1ccco1	FAS TE block 51 | FAS-TE inh conf 42
O=C(NCCc1ccccc1)/C(=C\c1cccc([N+](=O)[O-])c1)NC(=O)c1ccco1	FAS TE block 83 | FAS-TE inh conf 77
Cc1cccc(C2=NN(c3ccccc3)[C@@H](C(=O)N3CCOC3=O)[C@@H]2C)c1	none
CCOC(=O)[C@@H]1[C@H]2COc3ccc(Br)cc3[C@@H]2N2C(=O)N(c3cccc(Cl)c3)C(=O)[C@@]12C	FAS TE block 73.3 | FAS-TE inh conf 52.0
CCOC(=O)c1c(NC(=O)CSc2ncnc3ccccc23)sc(C(C)=O)c1C	FAS TE block 50.1 | FAS-TE inh conf inactive
O=C(Nc1ccc(OC(F)(F)F)cc1)c1cccc(-n2cnnn2)c1	FAS TE block 56 | FAS-TE inh conf inactive
COc1ccc(S(=O)(=O)N2CCCc3nc(C)c(C)cc32)cc1	none (no result: NadD block, FAS TE block, NR3A LBD binder)
CCc1nc2c(OCc3ccc(Cl)cc3)cccn2c1N(C=O)Cc1ccccc1	FAS TE block 64 (no result: NR3A LBD binder) | FAS-TE inh conf 71
CCc1ccc([C@H]2[C@@H]3C(=O)C[C@@H]4C(=O)N(Cc5ccccc5)C(=O)[C@@H]4[C@@H]3CN2S(=O)(=O)c2ccc(C)cc2)cc1	FAS TE block 59 (no result: NR3A LBD binder) | FAS-TE inh conf inactive
COc1ccc(S[C@]2(C(=O)N3CCN(c4ncccn4)CC3)CC(=O)N(c3ccc(Cl)cc3)[C@@H]2c2ccc(OC)cc2)cc1	none (no result: NadD block, FAS TE block, NR3A LBD binder)
COc1ccc2c(c1OC)C(=O)N1N=C(c3ccccc3)CC21 (stereo unspecified)	none
O[C@H](COc1cccc(Br)c1)CN1CCC(C(O)(c2ccccc2)c2ccccc2)CC1	none (no result: NadD block, FAS TE block, NR3A LBD binder)
COc1ccccc1[C@@H]1C(c2ccccc2)=NN(c2ccccc2)[C@H]1C(=O)N1CCOC1=O	FAS TE block 54.9 | FAS-TE inh conf inactive
CC1Oc2ccccc2C=C1/C=N/NC(=O)c1ccccc1 (stereo unspecified)	none
Cc1ccc(-c2csc3nc(C(C)C)oc(=O)c23)c(C)c1	FAS TE block 86.1 | FAS-TE inh conf 69.1
COC(=O)[C@]12C[C@H](CC(=O)N3CCSCC3)C(=O)N(Cc3ccc(Cl)cc3Cl)C1=C[C@H](C1CCCC1)O[C@@H]2C	none (no result: NadD block, FAS TE block, NR3A LBD binder)
COc1ccc(OC)c(S(=O)(=O)ON2C(=O)c3ccccc3C2=O)c1	FAS TE block 79 | FAS-TE inh conf 66
CC(=O)N1CCN(C2=Nc3ccccc3Sc3ccccc32)CC1	none (no result: NadD block, FAS TE block, NR3A LBD binder)
CCC1Nc2ncnc(N3CCc4ccccc4C3)c2N(Cc2ccc(Cl)cc2)C1=O (stereo unspecified)	none
COc1ccc(/C=C(/NC(=O)c2ccc([N+](=O)[O-])cc2)C(=O)NC(C)(C)C)cc1	FAS TE block 70 | FAS-TE inh conf 55
OC(c1cccc(Cl)c1)c1nccc2ccccc12 (stereo unspecified)	none
Cn1c(=O)c2[nH]c(COc3ccc(C(C)(C)C)cc3)nc2n(C)c1=O	FAS TE block 68.7 (no result: rCAG RNA binder) | FAS-TE inh conf 70.3

Source: PubChem BioAssay
